Laboratory results as given in PubChem BioAssay (NCATS).
Inconclusive results are not listed. Entries that show only a call come without a potency. Calls of active or inactive are those of the source. Unless noted, the call rests on the fitted dose curve; in most records, active means well fitted curve in the direction sought with a large enough effect; inconclusive means small, poorly fitted or top-dose-only effect, or another doubt; inactive means no such curve, though single readings can be large; an effect the other way counts as inactive or inconclusive.

Tests used:
[1] = molecular target: Cytochrome P450 2C9 (Homo sapiens) (UniProt P11712); assay: qHTS for inhibitors of CYP2C9 against the NCATS DSHEA and TCM libraries (AID 1919973); further: potency means the concentration at half of the fitted maximal effect
Cytochrome P450 2C9 (Homo sapiens), sequence (P11712 whole entry, looked up): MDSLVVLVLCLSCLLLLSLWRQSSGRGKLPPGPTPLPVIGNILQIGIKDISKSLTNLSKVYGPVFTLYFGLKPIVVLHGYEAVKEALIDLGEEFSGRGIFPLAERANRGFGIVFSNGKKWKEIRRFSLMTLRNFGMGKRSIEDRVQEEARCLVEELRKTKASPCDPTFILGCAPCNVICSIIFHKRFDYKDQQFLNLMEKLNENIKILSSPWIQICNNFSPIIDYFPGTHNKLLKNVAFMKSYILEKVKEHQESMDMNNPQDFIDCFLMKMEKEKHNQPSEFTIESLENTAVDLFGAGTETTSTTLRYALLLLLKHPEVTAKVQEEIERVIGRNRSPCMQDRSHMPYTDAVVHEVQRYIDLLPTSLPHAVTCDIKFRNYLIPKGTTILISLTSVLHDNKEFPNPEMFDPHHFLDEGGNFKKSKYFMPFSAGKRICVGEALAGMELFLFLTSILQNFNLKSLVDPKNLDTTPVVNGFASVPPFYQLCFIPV
Procedure, shortened: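 Substances were tested against enzyme with a pro-luciferin substrate; minus-enzyme wells served as background. After NADPH-initiated oxidation (30-45 min, RT), light was generated with P450-Glo reagent.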

[2] = molecular target: Nuclear receptor subfamily 1 group I member 2 (Homo sapiens) (UniProt O75469); assay: Dual reporter qHTS for agonist of Pregnane X Receptor (hPXR) against the NCATS DSHEA and TCM libraries: Luminescence readout (AID 1920059); further: potency means the concentration at half of the fitted maximal effect
Nuclear receptor subfamily 1 group I member 2 (Homo sapiens), sequence (O75469 whole entry, looked up): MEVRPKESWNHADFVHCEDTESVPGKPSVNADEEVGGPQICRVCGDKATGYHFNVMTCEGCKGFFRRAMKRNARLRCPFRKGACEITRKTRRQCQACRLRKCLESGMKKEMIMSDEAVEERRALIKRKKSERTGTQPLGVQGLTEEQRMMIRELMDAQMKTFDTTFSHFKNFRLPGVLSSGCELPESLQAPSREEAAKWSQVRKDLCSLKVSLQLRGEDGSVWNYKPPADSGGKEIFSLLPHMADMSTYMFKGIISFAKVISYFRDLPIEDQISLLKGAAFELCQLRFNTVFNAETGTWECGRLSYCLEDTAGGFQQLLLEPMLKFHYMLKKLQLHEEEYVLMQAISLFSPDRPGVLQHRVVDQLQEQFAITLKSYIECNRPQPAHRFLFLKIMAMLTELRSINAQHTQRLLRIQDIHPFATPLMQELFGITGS
Procedure, shortened: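 hPXR-Luc HepG2 cells, 2000/well in 5% charcoal-stripped FBS medium, attached 5 h, then exposed 24 h at 37C to compounds. Viability by CellTiter-Fluor, then luciferase luminescence with ONE-Glo.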

[3] = molecular target: Cytochrome P450 3A4 (Homo sapiens) (UniProt P08684); assay: qHTS Assay for Inhibitors and Substrates of Cytochrome P450 3A4 (AID 884); further: nearly all actives have a fitted effect of over 50% in size; further: potency means the concentration at half of the fitted maximal effect
Cytochrome P450 3A4 (Homo sapiens), sequence (P08684 whole entry, looked up): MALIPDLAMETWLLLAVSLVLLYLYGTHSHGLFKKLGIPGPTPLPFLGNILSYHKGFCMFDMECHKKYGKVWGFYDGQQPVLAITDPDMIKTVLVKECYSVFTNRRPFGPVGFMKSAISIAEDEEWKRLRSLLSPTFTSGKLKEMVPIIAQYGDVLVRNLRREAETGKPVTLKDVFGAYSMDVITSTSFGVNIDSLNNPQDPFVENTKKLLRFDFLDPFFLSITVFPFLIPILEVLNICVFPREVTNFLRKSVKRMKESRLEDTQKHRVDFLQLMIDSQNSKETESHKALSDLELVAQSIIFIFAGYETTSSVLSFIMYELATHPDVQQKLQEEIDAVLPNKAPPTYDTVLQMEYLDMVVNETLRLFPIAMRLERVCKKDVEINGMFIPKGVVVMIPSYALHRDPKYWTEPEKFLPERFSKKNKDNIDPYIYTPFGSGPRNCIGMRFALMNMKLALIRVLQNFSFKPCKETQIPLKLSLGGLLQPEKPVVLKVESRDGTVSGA
Procedure, shortened: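 Luminescent readout of luciferin produced by CYP3A4 (20 nM) dealkylation of Luciferin-PPXE, 25 uM (its KM). NADPH-driven reaction ran 60 min at RT after 10 min compound preincubation; data scaled to 57 uM ketoconazole as 100% inhibition.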

[4] = molecular target: Estrogen receptor (Homo sapiens) (UniProt P03372); assay: qHTS assay for small molecule antagonists of estrogen receptor alpha signaling (AID 588513; active means well fitted curve in the direction sought with a large enough effect in the signal ratio, with a control signal flat, not every such curve was filed as active; the % refers to the signal ratio)
Estrogen receptor (Homo sapiens), sequence (P03372 whole entry, looked up): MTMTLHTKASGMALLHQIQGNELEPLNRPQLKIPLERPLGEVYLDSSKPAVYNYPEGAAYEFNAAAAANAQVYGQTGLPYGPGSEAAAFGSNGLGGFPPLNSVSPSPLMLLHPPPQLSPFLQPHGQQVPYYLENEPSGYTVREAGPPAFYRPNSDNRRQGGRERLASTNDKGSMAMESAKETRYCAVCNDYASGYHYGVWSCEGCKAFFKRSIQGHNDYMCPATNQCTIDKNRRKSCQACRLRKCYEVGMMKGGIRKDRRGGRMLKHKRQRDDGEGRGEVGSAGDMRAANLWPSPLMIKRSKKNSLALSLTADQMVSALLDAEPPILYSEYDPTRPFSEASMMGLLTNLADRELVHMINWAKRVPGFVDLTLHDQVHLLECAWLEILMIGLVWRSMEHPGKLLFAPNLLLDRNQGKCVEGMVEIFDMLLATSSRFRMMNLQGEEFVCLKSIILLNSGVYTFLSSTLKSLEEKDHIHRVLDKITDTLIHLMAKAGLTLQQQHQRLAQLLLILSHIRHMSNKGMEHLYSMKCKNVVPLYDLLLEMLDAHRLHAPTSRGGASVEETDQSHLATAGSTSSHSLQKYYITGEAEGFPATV
Procedure, shortened: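 Beta-lactamase reporter, antagonist mode, HEK 293 GripTite cells; 0.5nM E2 stimulus, 18 h, 37 C; CCF4 dye 2 h RT; fluorescence. IC50 and efficacy from Hill fits, normalized to E2 and DMSO.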

[5] = molecular target: Peroxisome proliferator-activated receptor gamma (Homo sapiens) (UniProt P37231); assay: qHTS assay for small molecule agonists of peroxisome proliferator-activated receptor gamma signaling (AID 588536; active means well fitted curve in the direction sought with a large enough effect in the signal ratio, with a control signal flat, not every such curve was filed as active; the % refers to the signal ratio)
Peroxisome proliferator-activated receptor gamma (Homo sapiens), sequence (P37231 whole entry, looked up): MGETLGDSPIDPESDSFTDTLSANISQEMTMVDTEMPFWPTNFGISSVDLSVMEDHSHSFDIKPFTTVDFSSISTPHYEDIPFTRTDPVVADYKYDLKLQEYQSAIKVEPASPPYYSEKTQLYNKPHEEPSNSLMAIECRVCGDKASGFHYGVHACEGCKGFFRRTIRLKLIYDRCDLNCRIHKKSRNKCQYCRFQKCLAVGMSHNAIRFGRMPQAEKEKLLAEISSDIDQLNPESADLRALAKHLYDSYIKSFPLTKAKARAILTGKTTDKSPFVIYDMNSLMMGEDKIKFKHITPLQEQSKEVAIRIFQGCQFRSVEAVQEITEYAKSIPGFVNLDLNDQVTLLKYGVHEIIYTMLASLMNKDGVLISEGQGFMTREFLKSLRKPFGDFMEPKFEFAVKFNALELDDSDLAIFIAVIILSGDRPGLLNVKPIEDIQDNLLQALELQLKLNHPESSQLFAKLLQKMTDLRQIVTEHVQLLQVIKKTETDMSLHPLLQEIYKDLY
Procedure, shortened: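 Cells were plated and held 6–6.5 h at 37 C, then compounds were added as a titration series. After a further 16 h, CCF4 dye was loaded for 2 h at room temperature and emission at 460/530 nm recorded.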

[6] = qHTS assay for small molecule antagonists of retinoid X receptor alpha signaling (AID 588546; active means well fitted inhibition curve with a large enough effect in the signal ratio, with a control signal flat, not every such curve was filed as active; the % refers to the signal ratio;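 further: cells stimulated with 9-cis-retinoic acid as agonist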); details: HEK293T RXRa-UAS-bla, beta-lactamase ratio, antagonist mode; measured here: W530 green channel, cytotoxicity proxy
Procedure, shortened: (§1)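 Beta-lactamase reporter inhibition, read as CCF4 fluorescence ratio (ex 405, em 460/530 nm) after 2 h at RT. HEK293T UAS-bla cells, 2500/well, were stimulated with 9-cis-RA at 500 or 100 nM final alongside test compound for 18 h at 37 C.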

[7] = molecular target: Retinoic acid receptor RXR-alpha (Homo sapiens) (UniProt P19793); assay: as above; details: HEK293T RXRa-UAS-bla, beta-lactamase ratio, antagonist mode
Retinoic acid receptor RXR-alpha (Homo sapiens), sequence (P19793 whole entry, looked up): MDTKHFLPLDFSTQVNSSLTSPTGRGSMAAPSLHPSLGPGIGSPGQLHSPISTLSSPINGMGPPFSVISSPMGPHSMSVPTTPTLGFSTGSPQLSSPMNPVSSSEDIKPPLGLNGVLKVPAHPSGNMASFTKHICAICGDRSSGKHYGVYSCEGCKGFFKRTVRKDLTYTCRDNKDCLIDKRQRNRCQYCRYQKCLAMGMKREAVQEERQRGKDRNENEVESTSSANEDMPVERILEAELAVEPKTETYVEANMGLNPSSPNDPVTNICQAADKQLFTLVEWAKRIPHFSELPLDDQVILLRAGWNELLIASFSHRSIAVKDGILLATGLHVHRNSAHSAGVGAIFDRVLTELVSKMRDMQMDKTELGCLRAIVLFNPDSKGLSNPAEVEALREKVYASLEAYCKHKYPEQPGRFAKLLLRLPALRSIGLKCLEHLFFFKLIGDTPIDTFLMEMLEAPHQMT
Procedure, shortened: as §1

[8] = qHTS assay for small molecule activators of the p53 signaling pathway (AID 651743; active means well fitted activation curve with a large enough effect in the signal ratio, not every such curve was filed as active; the % refers to the signal ratio; further: series mostly up to about 92 µM); details: HCT-116 p53RE-bla, beta-lactamase FRET ratio, 16 h; activation: stronger effect = higher value
Procedure, shortened: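 Reporter: beta-lactamase driven by p53 response elements, stably integrated in HCT-116 cells. Cells seeded at 4,000/well, 5 h preincubation, compound (DMSO) 16 h at 37 C; B/G FRET substrate 2 h RT; fluorescence intensity read.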

[9] = qHTS assay for environmental chemicals that activate the Aryl hydrocarbon Receptor (AhR) signaling pathway (AID 651777); details: 1A2-DRE human hepatoma cells, luciferase, 24 h; activation: stronger effect = higher value; further: nearly all actives have a fitted effect of over 15% in size; further: potency means the concentration at half of the fitted maximal effect
Procedure, shortened: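 Luminescence (One-Glo, 30 min, room temperature) reports AhR-driven luciferase in stably transfected human hepatoma cells bearing DRE and CYP1A2 promoter. Cells (1,200/well) were treated with compound for 24 hr at 37 C in qHTS format.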

[10] = molecular target: Peroxisome proliferator-activated receptor alpha (Homo sapiens) (UniProt Q07869); assay: qHTS assay for small molecule agonists of the peroxisome proliferator-activated receptor alpha (PPARalpha) signaling pathway (AID 651778); details: PathHunter PPARalpha complementation, chemiluminescence, 6 h; max response: stronger effect = higher value
Peroxisome proliferator-activated receptor alpha (Homo sapiens), sequence (Q07869 whole entry, looked up, the tested form may be a part): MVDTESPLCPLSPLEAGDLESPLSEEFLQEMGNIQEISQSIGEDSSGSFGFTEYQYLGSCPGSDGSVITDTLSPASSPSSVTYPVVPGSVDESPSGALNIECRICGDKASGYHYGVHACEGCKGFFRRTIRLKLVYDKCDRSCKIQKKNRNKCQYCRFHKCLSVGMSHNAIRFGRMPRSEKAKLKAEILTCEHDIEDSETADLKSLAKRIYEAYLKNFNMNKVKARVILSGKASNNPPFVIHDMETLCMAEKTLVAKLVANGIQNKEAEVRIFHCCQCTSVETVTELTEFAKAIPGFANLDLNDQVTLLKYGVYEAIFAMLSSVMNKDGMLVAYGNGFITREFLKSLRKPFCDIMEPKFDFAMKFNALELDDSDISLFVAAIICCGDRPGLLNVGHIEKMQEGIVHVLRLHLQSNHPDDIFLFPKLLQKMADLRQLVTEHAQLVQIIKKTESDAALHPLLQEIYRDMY
Procedure, shortened: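 Enzyme-fragment complementation assay in which ligand-bound PPARalpha translocates and forms an active enzyme that generates chemiluminescence. Cells were plated overnight, exposed to compound for 6 hr at 37 C, and then given detection reagent for 60 min at room temperature.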

[11] = qHTS assay for cell viability of HEK293 cells (AID 743288); details: ATP luminescence (CellTiter-Glo), 18 h; max response: stronger effect = lower value; further: nearly all actives have a fitted effect of over 50% in size
Procedure, shortened: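 ATP luminescence (CellTiter-Glo) reports metabolically competent cell number after parental HEK293 cells, 2,000/well, were treated with DMSO-dissolved compounds for 18 h at 37 C; reagent incubation 30 min, room temperature.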

[12] = molecular target: Cytochrome P450 3A4 (Homo sapiens) (UniProt P08684); assay: qHTS Assay for Activators of Cytochrome P450 3A4 (AID 885); further: nearly all actives have a fitted effect of over 65% in size
Procedure, shortened: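 Human CYP3A4 dealkylates Luciferin-PPXE to luciferin, which luciferase detection converts to light. Substrate was at its KM (25uM), buffer 200mM KPO4, reaction 60 min at RT.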

[13] = Viability counterscreen for agonist of constitutive androstane receptor (CAR) against the NCATS DSHEA and TCM libraries (AID 1794838);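 further: HepG2 cells with CYP2B6 reporter and hCAR plus 0.75 µM PK11195 antagonist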
Procedure, shortened: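 Viability by CellTiter-Fluor fluorescence, 405/540 nm, after 1 h at 37C. HepG2-CYP2B6-hCAR cells were exposed 24 h to test substances in presence of 0.75 uM PK11195 (final).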

[14] = molecular target: Cytochrome P450 1A2 (Homo sapiens) (UniProt P05177); assay: p450-cyp1a2 (AID 410; calls by dose curve; further: potency means the concentration at half of the fitted maximal effect)
Cytochrome P450 1A2 (Homo sapiens), sequence (P05177 whole entry, looked up): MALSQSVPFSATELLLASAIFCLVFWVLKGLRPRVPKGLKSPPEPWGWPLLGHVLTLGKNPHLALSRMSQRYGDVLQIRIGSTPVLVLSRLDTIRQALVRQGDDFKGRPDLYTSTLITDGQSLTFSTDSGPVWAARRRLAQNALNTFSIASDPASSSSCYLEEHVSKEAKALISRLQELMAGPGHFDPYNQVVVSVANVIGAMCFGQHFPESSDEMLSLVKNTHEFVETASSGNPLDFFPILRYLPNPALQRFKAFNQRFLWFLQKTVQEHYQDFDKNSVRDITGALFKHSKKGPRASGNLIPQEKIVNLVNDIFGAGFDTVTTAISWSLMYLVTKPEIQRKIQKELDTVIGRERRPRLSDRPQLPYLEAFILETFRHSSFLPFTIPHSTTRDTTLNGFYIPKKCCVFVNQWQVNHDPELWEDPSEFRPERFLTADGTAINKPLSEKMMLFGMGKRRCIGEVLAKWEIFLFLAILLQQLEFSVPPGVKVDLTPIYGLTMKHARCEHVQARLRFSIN
Procedure, shortened: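 20nM CYP1A2, 100uM Luciferin-ME (=Km), 100mM KPO4; cpd 10 min RT; +NADPH regen, 60 min RT; stop/detect 20 min; luminescence. Normalized to furafylline 57 uM = full inhibition.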

[15] = Stat Signaling Pathway (AID 446; active means well fitted curve in either direction with a large enough effect, not every such curve was filed as active;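 further: ME-180 cervical cancer cells given 40 pM IL-6 alongside compound; SIE-controlled beta-lactamase reporter measured as 460/530 nm FRET emission ratio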)
Procedure, shortened: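 Normalization used AC90 stimulation (300 pM IL-6) and AC90 inhibition (125 nM pan-JAK inhibitor at 40 pM IL-6). The underlying signal is SIE-driven beta-lactamase in ME-180 cells after 5 h IL-6 exposure with compound.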

[16] = molecular target: Dual specificity protein kinase CLK4 (Homo sapiens) (UniProt Q9HAZ1); assay: qHTS Assay for Inhibitors of CDC-like Kinase 4 (ADP-FP Assay) (AID 1795);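 further: recombinant human CLK4 phosphorylating RS repeat peptide at 1 µM ATP; series mostly up to about 50 µM; nearly all actives have a fitted effect of over 60% in size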
Dual specificity protein kinase CLK4 (Homo sapiens), sequence (Q9HAZ1 whole entry, looked up): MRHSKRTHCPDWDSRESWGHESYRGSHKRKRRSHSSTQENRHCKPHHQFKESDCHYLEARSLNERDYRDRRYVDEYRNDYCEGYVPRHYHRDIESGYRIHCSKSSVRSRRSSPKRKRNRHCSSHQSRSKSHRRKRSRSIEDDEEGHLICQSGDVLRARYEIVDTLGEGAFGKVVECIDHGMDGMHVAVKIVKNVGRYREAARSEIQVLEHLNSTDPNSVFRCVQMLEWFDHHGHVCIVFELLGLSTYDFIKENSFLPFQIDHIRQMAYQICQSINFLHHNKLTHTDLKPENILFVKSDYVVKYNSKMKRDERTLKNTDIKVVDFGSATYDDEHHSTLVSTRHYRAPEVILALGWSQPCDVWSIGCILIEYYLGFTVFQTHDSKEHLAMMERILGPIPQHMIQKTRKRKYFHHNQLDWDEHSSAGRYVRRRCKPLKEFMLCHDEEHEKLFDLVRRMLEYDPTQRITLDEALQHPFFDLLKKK
Procedure, shortened: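 FP readout: Orange Transcreener ADP2 tracer (4 nM) plus ADP antibody, read after 30 min at room temperature. Kinase step: 6.25 nM Clk4, 100 uM RS peptide, 1 uM ATP, pH 7.5, 1 h.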

SMILES: O=C(O[C@@H]1Cc2c(O)cc(O)cc2O[C@@H]1c1ccc(O)c(O)c1)c1cc(O)c(O)c(O)c1
- Potency [1]: 12.6 µM (active)
- Potency [2]: inactive

SMILES: C=CC(=C)CCC=C(C)C
- Potency [3]: inactive
- Potency [4]: inactive
- outcome [5]: inactive
- max response [6]: 4.75%
- max response [7]: 7.13% (inactive)
- activation [8]: 0.0217% (inactive)
- activation [9]: 0.322% (inactive)
- max response [10]: -1.83% (inactive)
- max response [11]: 1.18% (inactive)
- Potency [1]: inactive

SMILES: CCCCCCCCCC=O
- Potency [2]: inactive

SMILES: CC(C)=CCCC(C)(OC1OC(COC2OC(CO)C(O)C2O)C(O)C(O)C1O)C1CCC2(C)C1C(O)CC1C3(C)CCC(OC4OC(CO)C(O)C(O)C4OC4OC(CO)C(O)C(O)C4O)C(C)(C)C3CCC12C (centres undefined)
- Potency [1]: inactive
- Potency [2]: inactive

SMILES: CC(C)=CCC[C@](C)(O[C@@H]1O[C@H](CO)[C@@H](O)[C@H](O)[C@H]1O)[C@H]1CC[C@]2(C)[C@@H]1[C@H](O)C[C@@H]1[C@@]3(C)CC[C@H](O[C@@H]4O[C@H](CO)[C@@H](O)[C@H](O)[C@H]4O[C@@H]4O[C@H](CO)[C@@H](O)[C@H](O)[C@H]4O)C(C)(C)[C@@H]3CC[C@]12C
- Potency [2]: inactive

SMILES: COc1cc(/C=C/c2ccccc2)oc(=O)c1
- Potency [3]: 15.8 µM (active)
- outcome [12]: inactive
- Potency [4]: inactive
- outcome [5]: inactive
- max response [6]: 21.7%
- max response [7]: -7.15% (inactive)
- activation [8]: -4.84% (inactive)
- Potency [9]: 7.08 µM (active)
- max response [10]: -1.59% (inactive)
- max response [11]: -23% (inactive)

SMILES: O=Cc1ccccc1O
- Potency [2]: inactive

SMILES: CCCCCCCCC/C=C/C(=O)CCc1ccc(O)c(OC)c1
- Potency [1]: 11.2 µM (active)

SMILES: O=C(/C=C/c1ccc(O)c(O)c1)OC1[C@H](O)CC(O)(C(=O)O)C[C@@H]1O (some centres undefined)
- outcome [13]: inactive
- Potency [2]: inactive

SMILES: CCCCCCCCCCCCCCCCCCCCCC(=O)O
- Potency [2]: inactive

SMILES: COc1ccc(/C=C/c2cc(OC)cc(=O)o2)cc1
- Potency [3]: inactive
- Potency [4]: inactive
- outcome [5]: inactive
- max response [6]: 19.1%
- max response [7]: -3.53% (inactive)
- activation [8]: 10.5% (inactive)
- Potency [9]: 10 µM (active)
- max response [10]: 9.34% (inactive)
- max response [11]: -19.9% (inactive)
- Potency [1]: inactive

SMILES: CC(C)=CCC[C@](C)(O[C@@H]1O[C@H](CO)[C@@H](O)[C@H](O)[C@H]1O)[C@H]1CC[C@]2(C)[C@@H]1[C@H](O)C[C@@H]1[C@@]3(C)CC[C@H](O)C(C)(C)[C@@H]3[C@@H](O[C@@H]3O[C@H](CO)[C@@H](O)[C@H](O)[C@H]3O)C[C@]12C
- outcome [13]: inactive

SMILES: CCCCC/C=C/C(=O)CCc1ccc(O)c(OC)c1
- Potency [1]: inactive
- Potency [2]: 31.6 µM (active)

SMILES: O=c1cc(-c2ccc(O)c(O)c2)oc2cc(O[C@@H]3O[C@@H](CO)[C@@H](O)[C@@H](O)[C@H]3O)cc(O)c12
- Potency [14]: 39.8 µM (active)
- outcome [13]: inactive
- Potency [1]: 3.98 µM (active)

SMILES: Cc1nc2cnc(N3CCOCC3)nc2n(CCc2ccccc2)c1=O
- outcome [15]: inactive
- Potency [16]: inactive
